Assay outcomes as filed in PubChem.
PGC1a acetyl inh: modulators of PGC1a acetylation; inhibition, % at 15.6 µM; U2OS PGC1a acetylation, AlphaScreen anti-acetyl-lysine; with virally co-expressed GCN5 acetyltransferase; 0.17% of 350,000 active;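 active = every replicate shows inhibition of at least 40%; inconclusive = mean inhibition at least 40% but some replicate below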;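 also: 0% = neutral control wells and 100% = positive control wells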
LGR2 inh: blocks bursicon-induced cAMP signaling via Drosophila LGR2 | 0.35% of 380,000 active | HEK293 LGR2, CRE-luciferase, bursicon-stimulated, 4 h | inhibition, % at 9.99 µM;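 active = drop in luminescence signal, shown as inhibition above about 50% in the replicate tests, limit read from the data, passing the limit was not always enough; inconclusive = probably only some replicates passing the limit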;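 also: agonist challenge used bursicon conditioned medium at about half maximal strength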
EWS-Fli block: blocks EWS/Fli oncoprotein-driven transcription; A673 NR0B1-luciferase reporter, viability-normalised; inhibition, % at 12.6 µM; 0.67% of 350,000 active; AID 651661;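 active = mean inhibition of at least 50% after viability correction, with every replicate also passing that limit; inconclusive = mean reaches 50% but only one of two replicates passes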;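 also: firefly luciferase signal divided by Alamar Blue viability fluorescence both relative to DMSO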
LMP1 NFkB inh: inhibitors of Epstein-Barr LMP1-induced NF-kappaB reporter. LMP1-induced NF-kappaB luciferase reporter cells, luminescence. inhibition, % at 12.5 µM. 0.69% of 350,000 active. AID 504558; in the data active = inhibition above about 41%; inconclusive = no clear call, values can overlap the other calls;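 also: 0% = neutral control wells and 100% = reference inhibitor control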
PAX8 reporter: PAX8 transcriptional activity inhibition; RMG-I TPO-luciferase reporter, SteadyGlo, 24 h; inhibition, % at 12.6 µM; 1.2% of 360,000 active; AID 652154;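 active = mean replicate inhibition at least 60% with every replicate also reaching 60%; inconclusive = only one of the two criteria is met; inactive = mean below 60% and not all replicates reaching 60%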;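 also: luciferase light reporting Pax8 driven TPO promoter activity; plate controls were median of neutral control wells for no effect and mitoxantrone controls for full effect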
TRPM1 prom inh: MITF TRPM1 promoter inhibition in SK-MEL-5 cells. AID 488899. inhibition, % at 12.5 µM. 0.83% of 330,000 active. SK-MEL-5 TRPM1 promoter luciferase, 24 h;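 active = mean inhibition across replicates of 60% or more, whatever share of single replicates reaches that level; inconclusive = some that reach 60%, reason not given; inactive = mean inhibition across replicates below 60%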
Starred values were filed as active, the others as inactive; ? = inconclusive; · = no result given. A selection: hits, their analogues and other compounds. The true share with any hit is near 2.2%.

SMILES	PGC1a acetyl inh	LGR2 inh	EWS-Fli block	LMP1 NFkB inh	PAX8 reporter	TRPM1 prom inh
Cc1ccccc1-c1ccc(C2[C@H]3CNC[C@@H]2N3S(=O)(=O)c2ccccc2)cc1 (some centres not stated)	4	-18	-6	·	18	·
COc1cccc(S(=O)(=O)Nc2ccc3c(c2)[C@@H]2C[C@H](CC(=O)NCc4ccc(Cl)cc4)O[C@@H](CO)[C@@H]2O3)c1	-14	-2	23	·	62*	·
COc1ccccc1-c1cnc2c(c1)C(=O)N([C@@H](C)CO)C[C@H](C)[C@H](CN(C)C(C)=O)O2	-9	4	-9	·	·	·
C[C@@H]1CN([C@H](C)CO)C(=O)Cc2cc(N(C)C)ccc2O[C@@H]1CN(C)Cc1ccc(C(=O)Nc2ccccc2N)cc1	2	-19	8	·	62*	·
COc1ccccc1NC(=O)N[C@@H]1CC[C@@H](CCNS(=O)(=O)c2ccc(F)cc2)O[C@H]1CO	-10	15	-10	·	12	·
C[C@H]1CCCCO[C@@H](CN(C)S(=O)(=O)c2ccc(Cl)cc2)[C@@H](C)CN([C@@H](C)CO)C(=O)c2cc(NC(=O)CCC(F)(F)F)ccc2O1	-5	20	7	·	73*	·
CN(C)C(=O)[C@@]1(Cc2ccccc2)N=C(c2ccc(OCCCO)cc2)O[C@H]1c1ccccc1	·	·	11	·	16	·
C[C@@H]1CN([C@H](C)CO)C(=O)c2cccc(NC(=O)Nc3ccc(C(F)(F)F)cc3)c2O[C@H]1CN(C)Cc1ccc2c(c1)OCO2	3	42	17	·	·	·
N#Cc1c([N+](=O)[O-])cc([N+](=O)[O-])cc1S(=O)(=O)Cc1ccccc1	26	7	?	28	101*	93*
CCOc1ccccc1N(CC(=O)Nc1ccc(S(=O)(=O)N2CCOCC2)cc1)S(=O)(=O)c1ccc(Cl)cc1	·	3	-6	-9	62*	-12
O=C(C[C@@H]1CC[C@H]2[C@@H](COC[C@@H](O)CN2Cc2cccc(Cl)c2)O1)NCC1CCCCC1	-7	37	16	·	20	·
OCCN(CCO)CC(O)COc1ccc(C23CC4CC(CC(C4)C2)C3)cc1 (configuration not stated)	·	-7	·	42*	43	51
CO[C@@H](CN(C)C(=O)Nc1ccc(Cl)cc1)[C@@H](C)CN(Cc1ccccc1Cl)[C@@H](C)CO	-8	0	19	·	·	·
Cc1noc(C)c1NC(=O)N[C@H]1C=C[C@@H](CC(=O)N2CCCCC2)O[C@H]1CO	11	7	0	·	-2	·
CCC(=O)N1C[C@H](C)[C@@H](OC)CN(C)C(=O)c2ccc(NC(=O)Nc3ccc(Cl)cc3)cc2OC[C@@H]1C	2	0	53*	·	·	·
CC[C@@H](C)[C@H](CN[C@H](CNC)C(C)C)NC[C@@H](C)c1ccc(CC(C)C)cc1	-19	-6	47	-11	43	100*
CCc1nnc(NC(=O)c2ccc(S(=O)(=O)N3CCc4ccccc4C3)cc2)s1	1	-7	-16	2	-2	-3
O=c1c(C=NCc2cccnc2)c(C(F)(F)F)[nH]n1-c1nc2ccccc2s1	7	58*	-23	15	14	-11
C[C@@H]1CN([C@H](C)CO)C(=O)c2cccc(NC(=O)C3CCOCC3)c2O[C@H]1CN(C)CC1CC1	·	-4	-5	·	17	·
CNC(=O)C[C@@H]1CC[C@H]2[C@H](COc3ccc(NC(=O)c4cccc(F)c4)cc3C(=O)N2C)O1	2	-12	-5	·	-1	·
COc1ccc(S(=O)(=O)N(C)C[C@H]2Oc3c(NS(C)(=O)=O)cccc3C(=O)N([C@H](C)CO)C[C@H]2C)cc1	0	-7	4	·	·	·
COc1ccc(N2C3=[N+](CC2(C)O)c2ccccc2CC3)cc1 (configuration not stated)	-4	-41	1	69*	·	8
CCCC(=O)N1CC2(CN(S(=O)(=O)CC)C2)c2c(n(C)c3cc(OC)ccc23)[C@@H]1CO	3	16	0	·	·	·
CCN1C(C#N)=C(C#N)N=C(C)CC1(C)C	109*	11	1	0	-3	1
Cc1ccc(/C=N/Nc2nncc(-c3ccccc3)n2)o1	-9	-18	-60	-15	-70	-34
SMILES	PGC1a acetyl inh	LGR2 inh	EWS-Fli block	LMP1 NFkB inh	PAX8 reporter	TRPM1 prom inh
C[C@@H]1CCCCO[C@@H](CN(C)S(=O)(=O)c2ccccc2)[C@H](C)CN([C@H](C)CO)C(=O)c2cc(NC(=O)Nc3cccc4ccccc34)ccc2O1	-21	-1	17	·	-17	·
COc1ccc(-c2cnc3c(NC=O)cc(-c4ccccc4)cn23)cc1OC	-1	-37	46	·	33	·
O=C(Nc1cc(-c2nc3ncccc3o2)ccc1Cl)c1cccs1	·	4	-1	-1	21	-1
O=C(C[C@@H]1CC[C@H]2[C@@H](COC[C@H](O)CN2CC2CCCCC2)O1)NCc1ccc(Cl)cc1	8	4	5	·	-11	·
Cc1cc(C)c2nc(SCC(=O)N3CC(=O)Nc4ccccc43)c(C#N)cc2c1	-20	·	·	-5	97*	36
Cc1ccc(-c2nnc(Nc3ccccc3)o2)cc1	-5	90*	63*	36	·	6
CCCCN(c1ccccc1)c1ncnc(N)c1[N+](=O)[O-]	52*	17	-10	46*	·	-20
CC(C)(O)C#Cc1ccc(C(=O)NC(CCCNC(N)=O)C(=O)O)s1 (configuration not stated)	82*	·	5	5	9	-11
OC(c1ccccc1)(c1ccccc1)C1CCN(CCCOc2cccc(C(F)(F)F)c2)CC1	·	106*	4	·	2	·
CC(C)(C)n1ncc2c(=O)n(CC(=O)OCc3ccccc3)cnc21	-5	93*	·	23	·	13
CCCC(=O)NC(c1ccc(N(C)C)cc1)c1c(O)ccc2ccccc12 (configuration not stated)	-4	-2	·	-6	9	4
CCOc1cccc(-c2c(C(=O)N/N=C(\C)c3ccccn3)nnn2-c2nonc2N)c1	14	35	·	65*	69*	61*
Cc1c(OCC(=O)NC2CC(C)(C)NC(C)(C)C2)ccc2c1oc(=O)c1ccccc12	3	-2	-5	-14	-5	76*
CCOc1ccc2[nH]c(=O)c(CN(CCN3CCCC3)C(=S)Nc3ccccc3OCC)cc2c1	-6	3	55*	-6	4	58
C[C@@H]1CCCCO[C@H](CN(C)C(=O)Nc2ccc(C(F)(F)F)cc2)[C@@H](C)CN([C@H](C)CO)C(=O)c2cc(NS(=O)(=O)c3ccc(F)cc3)ccc2O1	5	10	-1	·	-4	·
C[C@H]1CCCCO[C@H](CN(C)C(=O)Nc2ccc(F)cc2)[C@@H](C)CN([C@@H](C)CO)C(=O)c2cc(NC(=O)Nc3ccc(C(F)(F)F)cc3)ccc2O1	0	16	4	·	84*	·
